Assay results as given in PubChem BioAssay (NCATS).
Results filed as inconclusive are left out. Entries that show only a call come without a potency. The source made the active and inactive calls. Unless noted, the call rests on the fitted dose curve; in most records, active means well fitted curve in the direction sought with a large enough effect; inconclusive means small, poorly fitted or top-dose-only effect, or another doubt; inactive means no such curve, though single readings can be large; an effect the other way counts as inactive or inconclusive.

System: not listed separately
Assay: NS1 protein of Zika virus - qHTS assay to identify small molecule inhibitors in human HEK 293 cells (AID 1347053); further: nearly all actives have a fitted effect of over 55% in size
Details: HEK293 ZIKV MR766 infection, NS1 TR-FRET, 24 h; series mostly up to 46.1 µM
Outline: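 HEK 293; 20 h pre-culture, 37 C/5% CO2; cpd 1 h pre-infection; ZIKV MR766, MOI = 0.5, 24 h, 37 C; TR-FRET NS1 readout (two anti-NS1 Abs); norm. to no-virus vs infected.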

| Compound | Potency |
| --- | --- |
| Cn1c(=O)c2[nH]c(-c3ccccc3)nc2n(C)c1=O | inactive |
| O=S(=O)(c1cccc2c(I)cccc12)N1CCCNCC1 | inactive |
| Fc1cccc(/C=N/N=C/c2cccc(F)c2)c1 | inactive |
| O=Nc1ccc2oc(=O)ccc2c1 | inactive |
| CN(C)c1ccc(/C=C2\C(=O)Nc3ccccc32)cc1 | inactive |
| CN1C2CC(OC(=O)[C@H](CO)c3ccccc3)CC1C1OC12 (stereo partly specified) | inactive |
| N#C/C(=C\c1ccc(-c2cc(Cl)ccc2Cl)o1)C(=O)Nc1cccc2ncccc12 | inactive |
| COc1cccc(OC)c1OCCNCC1COc2ccccc2O1 (stereo unspecified) | inactive |
| COC1=C(OC)C(=O)c2ccccc2C1=O | inactive |
| O=C(O)CCCC[C@@H]1CCSS1 | inactive |
| O=C(/C=C/c1ccc(O)cc1)c1ccc(O)cc1O | inactive |
| Oc1ccccc1O | inactive |
| N.N.N.N.N.N.N.N.N.N.N.N.N.N.O.O.[Ru+4].[Ru+5].[Ru+5] | inactive |
| c1ccc(-c2ccccn2)nc1 | inactive |
| NCCCCC(=O)O | inactive |
| COc1ccccc1CNCCCCCCNCCCCCCCCNCCCCCCNCc1ccccc1OC | inactive |
| N#C/C(=C\c1ccc(O)c(O)c1)C(=O)c1ccc(O)c(O)c1 | inactive |
| N[C@@H](CC(=O)O)C(=O)O | inactive |
| NC[C@H]1O[C@@H](n2cnc3c(N)ncnc32)[C@H](O)[C@@H]1O | inactive |

Target: T1, Tyrosine-protein phosphatase non-receptor type substrate 1 (Homo sapiens) + Leukocyte surface antigen CD47 (Homo sapiens) (UniProt P78324+Q08722)
T1 sequence (P78324 whole entry, looked up): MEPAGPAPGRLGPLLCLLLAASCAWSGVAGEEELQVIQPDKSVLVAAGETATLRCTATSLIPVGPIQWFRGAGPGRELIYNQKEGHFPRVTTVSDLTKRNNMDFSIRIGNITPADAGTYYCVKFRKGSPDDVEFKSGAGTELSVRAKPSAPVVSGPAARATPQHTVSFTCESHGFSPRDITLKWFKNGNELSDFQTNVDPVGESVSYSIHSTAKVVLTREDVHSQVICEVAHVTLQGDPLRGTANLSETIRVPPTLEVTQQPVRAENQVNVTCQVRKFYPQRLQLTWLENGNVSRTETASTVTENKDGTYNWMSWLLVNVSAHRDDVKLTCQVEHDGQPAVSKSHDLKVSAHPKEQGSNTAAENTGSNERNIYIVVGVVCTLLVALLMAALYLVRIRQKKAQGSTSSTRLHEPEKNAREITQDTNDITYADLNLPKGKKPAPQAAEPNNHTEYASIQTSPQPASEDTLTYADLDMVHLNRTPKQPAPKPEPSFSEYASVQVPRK
T1 sequence (Q08722 whole entry, looked up): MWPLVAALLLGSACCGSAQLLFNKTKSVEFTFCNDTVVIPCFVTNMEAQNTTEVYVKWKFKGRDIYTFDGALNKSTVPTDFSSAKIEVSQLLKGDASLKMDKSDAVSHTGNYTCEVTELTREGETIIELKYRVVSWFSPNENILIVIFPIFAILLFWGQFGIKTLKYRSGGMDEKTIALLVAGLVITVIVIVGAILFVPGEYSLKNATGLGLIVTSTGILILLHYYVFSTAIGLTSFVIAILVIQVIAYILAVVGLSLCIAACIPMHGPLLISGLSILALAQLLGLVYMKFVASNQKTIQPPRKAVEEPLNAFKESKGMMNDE
Assay: CD47-SIRPalpha protein protein interaction - LANCE assay qHTS validation (AID 1347057; active means well fitted curve in the direction sought with a large enough effect in the signal ratio, with a control signal flat, not every such curve was filed as active; the % refers to the signal ratio; further: potency means the concentration at half of the fitted maximal effect)
Details: Recombinant CD47-His / biotin-SIRPalpha, TR-FRET ratio; series mostly up to 38.3 µM
Outline: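 First, His-tagged CD47 and Eu-labelled anti-His antibody met the compound for 30 min; next, site-specifically biotinylated SIRPalpha was added for 30 min; finally streptavidin-APC was added before reading the TR-FRET ratio.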

| Compound | Potency |
| --- | --- |
| OCC1O[C@H]([S-])[C@H](O)[C@@H](O)[C@@H]1O.[Au+] (stereo partly specified) | 5.85 µM (active) |
| CC[C@@H](C)[C@H]1O[C@]2(CC[C@H]1C)C[C@@H]1C[C@@H](CC=C(C)[C@@H](O[C@H]3C[C@H](OC)[C@@H](O[C@H]4C[C@H](OC)[C@@H](O)[C@H](C)O4)[C@H](C)O3)[C@@H](C)C=CC=C3CO[C@@H]4[C@H](O)C(C)=C[C@@H](C(=O)O1)[C@]34O)O2 | inactive |
| O=S(=O)(c1cccc2c(I)cccc12)N1CCCNCC1 | inactive |
| Fc1cccc(/C=N/N=C/c2cccc(F)c2)c1 | inactive |
| CC(C)(C)c1ccc(S(=O)(=O)/C=C/C#N)cc1 | inactive |
| NC[C@@H]1O[C@H](C23CC4CC(CC(C4)C2)C3)Cc2c1ccc(O)c2O | inactive |
| O=Nc1ccc2oc(=O)ccc2c1 | inactive |
| N#C/C(=C\c1ccc(-c2cc(Cl)ccc2Cl)o1)C(=O)Nc1cccc2ncccc12 | inactive |
| COc1cccc(OC)c1OCCNCC1COc2ccccc2O1 (stereo unspecified) | inactive |
| COC1=C(OC)C(=O)c2ccccc2C1=O | inactive |
| CC(=O)/C=C1\C(=O)N(C)c2ccccc21 | inactive |
| O=C(/C=C/c1ccc(O)cc1)c1ccc(O)cc1O | inactive |
| COc1ccccc1CNCCCCCCNCCCCCCCCNCCCCCCNCc1ccccc1OC | inactive |
| N#C/C(=C\c1ccc(O)c(O)c1)C(=O)c1ccc(O)c(O)c1 | inactive |
| NC[C@H]1O[C@@H](n2cnc3c(N)ncnc32)[C@H](O)[C@@H]1O | inactive |

Target: T1, Tyrosine-protein phosphatase non-receptor type substrate 1 (Homo sapiens) + Leukocyte surface antigen CD47 (Homo sapiens)
Assay: CD47-SIRPalpha protein protein interaction - HTRF assay qHTS validation (AID 1347058; active means well fitted curve in the direction sought with a large enough effect in the signal ratio, not every such curve was filed as active; the % refers to the signal ratio;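 further: recombinant soluble extracellular CD47 with His tag and biotinylated SIRPalpha domains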)
Details: TR-FRET HTRF CD47-His / biotin-SIRPalpha binding, ratio 665/615; series mostly up to 38.3 µM
Outline: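 TR-FRET read (Ch1/Ch2 ratio) of soluble extracellular CD47 and Avi-biotinylated SIRPalpha domains in PBS pH 7.4 with 0.05% IGEPAL; 7-point compound titration. Sequential 30 min room-temperature steps; non-biotinylated SIRPalpha as control inhibitor.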

| Compound | outcome |
| --- | --- |
| CC[C@@H](C)[C@H]1O[C@]2(CC[C@H]1C)C[C@@H]1C[C@@H](CC=C(C)[C@@H](O[C@H]3C[C@H](OC)[C@@H](O[C@H]4C[C@H](OC)[C@@H](O)[C@H](C)O4)[C@H](C)O3)[C@@H](C)C=CC=C3CO[C@@H]4[C@H](O)C(C)=C[C@@H](C(=O)O1)[C@]34O)O2 | inactive |
| Fc1cccc(/C=N/N=C/c2cccc(F)c2)c1 | inactive |
| CC(C)(C)c1ccc(S(=O)(=O)/C=C/C#N)cc1 | inactive |
| NC[C@@H]1O[C@H](C23CC4CC(CC(C4)C2)C3)Cc2c1ccc(O)c2O | inactive |
| COc1ccccc1CNCCCCCCNCCCCCCCCNCCCCCCNCc1ccccc1OC | inactive |
| CSc1ccccc1N1CCN(CCCCCC(=O)NC2CCCc3ccccc32)CC1 (stereo unspecified) | inactive |
| NC[C@H]1O[C@@H](n2cnc3c(N)ncnc32)[C@H](O)[C@@H]1O | inactive |

Target: T1, Tyrosine-protein phosphatase non-receptor type substrate 1 (Homo sapiens) + Leukocyte surface antigen CD47 (Homo sapiens)
Assay: CD47-SIRPalpha protein protein interaction - Alpha assay qHTS validation (AID 1347059);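 further: bead proximity luminescence from CD47 binding SIRPalpha after compound preincubation with SIRPalpha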
Details: AlphaScreen CD47-His/biotin-SIRPalpha binding, LOPAC; series mostly up to 38.3 µM
Outline: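 Biotinylated Avi-tagged SIRPalpha (25 nM) preincubated 30 min with compound, then His-tagged CD47 (12.5 nM) added 30 min; AlphaScreen with Ni-NTA acceptor and streptavidin donor beads. PBS pH 7.4, 0.05% IGEPAL, room temperature; 7-point titrations.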

| Compound | Potency |
| --- | --- |
| CC[C@@H](C)[C@H]1O[C@]2(CC[C@H]1C)C[C@@H]1C[C@@H](CC=C(C)[C@@H](O[C@H]3C[C@H](OC)[C@@H](O[C@H]4C[C@H](OC)[C@@H](O)[C@H](C)O4)[C@H](C)O3)[C@@H](C)C=CC=C3CO[C@@H]4[C@H](O)C(C)=C[C@@H](C(=O)O1)[C@]34O)O2 | inactive |
| O=S(=O)(c1cccc2c(I)cccc12)N1CCCNCC1 | inactive |
| Fc1cccc(/C=N/N=C/c2cccc(F)c2)c1 | inactive |
| CC(C)(C)c1ccc(S(=O)(=O)/C=C/C#N)cc1 | inactive |
| O=Nc1ccc2oc(=O)ccc2c1 | inactive |
| N#C/C(=C\c1ccc(-c2cc(Cl)ccc2Cl)o1)C(=O)Nc1cccc2ncccc12 | inactive |
| CC(=O)/C=C1\C(=O)N(C)c2ccccc21 | inactive |
| O=C(/C=C/c1ccc(O)cc1)c1ccc(O)cc1O | inactive |
| COc1ccccc1CNCCCCCCNCCCCCCCCNCCCCCCNCc1ccccc1OC | inactive |
| NC[C@H]1O[C@@H](n2cnc3c(N)ncnc32)[C@H](O)[C@@H]1O | inactive |
